Several values for one entry are separate records, joined by “and”; a condition that tells them apart may be missing. Equal values may be shown once. About 83,000 compounds went through this panel and 20% of them were active in at least one assay; those are over-represented in the sample as a whole.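 The test compound was applied at a single concentration to cells in 96-well plates for 48 hours, and percent growth was recorded.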 Activity calls are given as the source filed them. How the source made its calls: active means growth percent below 10; inactive means the rest.

Consider 40 molecules from PubChem BioAssay (NCI).

The test system of this assay is MDA-MB-468 breast. Description: NCI-60 one-dose screen, 48 h (100 = growth as untreated, 0 = no growth, -100 = all killed). Conditions: 10 µM unless noted.
`CC(=O)N1N=C(c2ccc(Nc3ccnc4cc(Cl)ccc34)cc2)CC1c1ccc(Cl)cc1` (stereo not given): the growth is 24.3% (inactive).
The same measure for `CCOC(=O)c1c2c(cn1Cc1ccccc1)-c1oncc1CC2`: 105% (inactive); for `O=c1[nH]c2ccccc2cc1-c1nc2ccncc2[nH]1`: 75% (inactive); for `CC1(C)CC2(C)CC(=O)C1C(C(=O)O)C2C(=O)O` (stereo not given): 114% (inactive).
Under `Cn1cc(-c2csc(-c3cn(C)c4ccc(Br)cc34)n2)c2cnccc21` stands -68.4% (active).
The same measure for `CN(C)C/C=C/C(=O)Nc1cc2c(Nc3cccc(Cl)c3F)ncnc2cc1OCCOC(F)F`: -44.6% (active); for `Cc1sc2nc(NCc3ccccc3Cl)[nH]c(=O)c2c1C`: 101% (inactive); for `O=C1N/C(=N/O)S/C1=C/c1cn(-c2ccccc2)nc1-c1ccccc1`: 84.6% (inactive).
On to `CC(C)OC(C(=O)O)c1ccccc1` (stereo not given), for which the growth is 113% (inactive).
Regarding `NNc1ncnc2c1ncn2C1OC(CO)C(O)C1O` (stereo not given), the growth is 58.8% (inactive).
With `COC(=O)c1ccc2c(c1)nc(-c1ccc(O)c(OC)c1)n2-c1cc(C(C)(C)C)[nH]n1`, the growth is 104% (inactive).
The same measure for `COc1ccc(Oc2nc(Nc3ccc(N4CCOCC4)cc3)ncc2NC(=O)Nc2cccc(OC)c2)cc1`: 90.1% (inactive); for `COc1ccccc1S(=O)(=O)Nc1ccc2c3c(cc(CCC(=O)NCCCCNc4cccc5c4C(=O)N(C4CCC(=O)NC4=O)C5=O)cc13)C(=O)N2C` (stereo not given): -35.5% (active).
The same measure for `O=C(Nc1ccc(-n2ccc3c(NC(=O)c4ccccc4)ncnc32)cc1)c1cccc(C(F)(F)F)c1`: 58.6% (inactive).
Under `NC(=O)c1ccc[n+](Cc2ccccc2)c1` stands 98.4% (inactive).
Consider `Cc1nc2nc(C(F)(F)F)[nH]c2nc1C`, for which the growth was 102% (inactive).
Under `COc1ncnc2c1ncn2C/C(Br)=C(\Br)CCl` stands 16.9% (inactive); under `COc1cnc2c(c1)C(=O)c1c-2n(CCCn2ccnc2)c(=O)c2cc(Cl)ccc12`, -11.2% (active); under `C/C(=N\OC(=O)Nc1cccc(Cl)c1)c1ccccc1`, 75.1% (inactive).
Under `C=C(C)[C@@H]1CC[C@]2(C)[C@H](CC=C3[C@@H]4CC(C)(C)CC[C@]4(CO)CC[C@]32C)[C@@]1(C)CCCN` stands -56.3% (active).
The same measure for `CC(=O)O[C@]1(C(C)=O)CC[C@H]2[C@@H]3C=C(Cl)C4=CC(=O)CC[C@]4(C)[C@H]3CC[C@@]21C`: 105% (inactive).
On to `COc1cc(C2c3cc4c(cc3C(O)C(CO)C2CO)OCO4)cc(OC)c1OC` (stereo not given), for which the growth was -17.7% (active).
The same measure for `CN1CCN(CCOc2cc(OC3CCOCC3)c3c(Nc4c(Cl)ccc5c4OCO5)ncnc3c2)CC1`: 25.8% (inactive); for `CCOc1ccccc1/C=N\N=C(\N)N/N=C/c1ccccc1OCC`: -8.3% (active).
Under `S=P(N1CC1)(N1CC1)N1CC1` stands 106% (inactive) and 67.8% (inactive); under `CC(C)(C)n1cc(-c2ccnc(NCCCNS(=O)(=O)c3cccc4ccccc34)c2)c(-c2cccc(O)c2)n1`, 10.7% (inactive).
Under `O=C(Nc1nc2ccc(OC(F)(F)F)cc2s1)c1ccc(F)cc1` stands 21.1% (inactive).
Take `CCCCCCCCCCCCCCCCn1cc[n+](C)c1`: the growth was -79% (active).
The same measure for `COc1ccc(-c2nnc(COc3ccc(NC(=O)Nc4ccccc4)cc3F)o2)cc1`: 86.9% (inactive).
The same measure for `Cc1ccc(S(=O)(=O)N(C)CCCCCC(=O)O)cc1`: 108% (inactive); for `O=C(/C=C/c1cccc(O)c1)c1cccc(-n2cc(-c3ccc4ccccc4c3)[nH]c2=O)c1`: -79.7% (active); for `CNC(=O)c1cccc2cc(Oc3ccnc4cc(OCC5(N)CC5)c(OC)cc34)ccc12`: 74.6% (inactive).
The same measure for `CCCn1cc2c(=O)nc3sc(Cc4ccccc4)c(C)n3c2n1`: 111% (inactive); for `CNCc1cccc2c1OCCOCCOCCN(CCN1CCOCC1)S(=O)(=O)c1ccc(cc1)-c1cnc(N)c(n1)C(=O)N2`: 53.9% (inactive); for `Cc1ccc(N)cc1[N+](=O)[O-]`: 115% (inactive).
Regarding `Cc1cc(CSc2ccc(Cl)cc2)ccc1N`, the growth was 102% (inactive).
Under `CNC1=C([N+](=O)[O-])C(c2ccc(OC)cc2)C(C#N)=C(c2cccs2)O1` (stereo not given) stands 117% (inactive); under `O=[N+]([O-])c1ccccc1N(S(=O)(=O)c1ccccc1)S(=O)(=O)c1ccccc1`, 106% (inactive) and 90% (inactive).
The same measure for `COc1ccc(CNc2ccc3nc(CCC4CCCCC4)[nH]c3c2)cc1`: 39.1% (inactive); for `COc1ccc(NC2=CC(=O)C(C)=C(C)C2=O)cc1`: 57% (inactive).
